Tests used:
Assay in all cases: PBM binding z-score (relative to random genomic background probes); higher = stronger binding; sequences stand for … in GC…GCGATTGACAGCGTAGAATGAAGG
[1] = tested on: PPARg:RXRa DBDmut IVT, anti-RXR (DBD mutation: RXRa K156A/R161A, NR concentration 270 nM, RXRa partner concentration 90 nM)
How it was run: (§1)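 The probes on custom Agilent 4×180K protein-binding microarrays were double-stranded, with 34-nt variable regions bearing direct-repeat seeds, single-nucleotide variants, half-site ablations and random human genomic background sequences. Incubation lasted 1 h with ligand-free nuclear receptor dimers in PBS pH 7.4, 2% milk, 0.02% Triton X-100, 1 mM DTT, 0.2 mg/mL BSA and 0.4 mg/ml salmon testes DNA. Antibodies against each partner (one per run) detected bound dimers, and fluorescence scans were regression-normalized. Binding z-scores take the random background probes as reference.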

[2] = tested on: PPARg:RXRa IVT, anti-PPARg (NR concentration 270 nM, RXRa partner concentration 90 nM)
How it was run: as §1

[3] = tested on: PPARg DBDmut:RXRa IVT, anti-PPARg (DBD mutation: PPARg1 K132A/R137A, NR concentration 270 nM, RXRa partner concentration 90 nM)
How it was run: as §1

[4] = tested on: PPARg DBDmut IVT, anti-PPARg (DBD mutation: PPARg1 K132A/R137A, NR concentration 270 nM)
How it was run: as §1

[5] = tested on: PPARg homodimer (NR concentration 180 nM)
How it was run: as §1

[6] = tested on: PXR:RXRa (NR concentration 270 nM, RXRa partner concentration 90 nM)
How it was run: as §1

[7] = tested on: PXR homodimer (NR concentration 270 nM)
How it was run: as §1

[8] = tested on: RARa:RXR (NR concentration 270 nM, RXRa partner concentration 90 nM)
How it was run: as §1

[9] = tested on: RARa homodimer (NR concentration 270 nM)
How it was run: as §1

[10] = tested on: RARb:RXRa (NR concentration 270 nM, RXRa partner concentration 90 nM)
How it was run: as §1

Row | Sequence | PBM binding z-score [1] | PBM binding z-score [2] | PBM binding z-score [3] | PBM binding z-score [4] | PBM binding z-score [5] | PBM binding z-score [6] | PBM binding z-score [7] | PBM binding z-score [8] | PBM binding z-score [9] | PBM binding z-score [10]
1 | CCAGACAGGTGAAAGGCAACTCAGTCTGGTACGC | 0.767 | 1.08 | 0.0608 | -0.556 | 0.466 | -0.0216 | -0.296 | 0.0824 | 0.0834 | 0.639
2 | CGTACAAGGTCAGAGAGGTCAGTGAATGCCGAGT | 3.77 | 4.39 | 1.15 | 1.93 | 3.94 | 6.31 | 12.2 | 5.87 | 1.83 | 5.17
3 | GTACCAAGGGGAATAGGTCGTTGATGAGTAGGCG | -0.45 | 0.704 | -0.174 | -0.377 | 0.85 | 0.0913 | 0.00696 | 0.389 | 0.37 | 0.516
4 | GGAACGAGGACATTCGAGTTGATAGCATGGCGAT | 0.421 | 0.192 | -0.159 | -0.578 | -0.204 | 0.468 | 0.409 | 0.177 | -0.136 | 0.344
5 | GCTAGTTGGTCAGTAAAAGGTCGCACACCGGTCG | 0.512 | 1.32 | -0.491 | -0.677 | 1.76 | 2.07 | -0.218 | 2.6 | 0.227 | 2.34
6 | TAATATAGGTAAACAGGTGAAAGTCCGTAAGTTA | 6.47 | 6.56 | 2.22 | 1.8 | 2.01 | 0.69 | 0.586 | 1.12 | 1.5 | 0.768
7 | GCGACTGGGGCATCAGCAGGTTACCATGACTTAA | 3.94 | 2.97 | -0.844 | -0.497 | -0.0201 | -0.489 | -0.454 | -0.00016 | -0.803 | 0.805
8 | CAAACTAGGTTAAGGTCAAAGTCGGTTTGTGCCA | 7.61 | 7.5 | 2.24 | 3.72 | 4.36 | 5.2 | 3.07 | 5.71 | 2.29 | 4.32
9 | TAGCCTAGTTCATTGGGCCAGTATAGTACGCATC | 1.48 | 1.68 | -0.38 | -0.291 | -0.325 | 0.756 | 0.651 | -0.0581 | -0.777 | 1.17
10 | GTACCAAGGTGAATACGTCGTTGATGAGTAGGCG | 1.17 | 1.59 | -0.251 | -0.137 | -0.116 | -0.261 | -0.456 | 0.186 | 0.0524 | 1.03
11 | CAAACTAGGTCACACAGGTCAAAGTCCGTGCGTA | 8.75 | 9.19 | 1.71 | 1.11 | 2.43 | 4.78 | 4.14 | 4.85 | 0.759 | 4.59
12 | TGAACGAGGTTATAAGATCAGGGAACGTTGCAAA | 0.0481 | 1.09 | 0.721 | 0.611 | 0.735 | 0.661 | -0.0458 | 1.31 | -0.0844 | 1.18
13 | TCTTGTAGATCAAGCATGTTAAGAAAGCCTGAGT | 1.83 | 0.509 | 0.824 | -0.00587 | -0.0678 | 0.378 | 0.162 | 0.466 | 0.241 | -0.0485
14 | CCGACTGGGGCATAAGGTTTCCATAAGCCAGCCC | 3.04 | 2.38 | -1.41 | -1.66 | -0.419 | -0.536 | -0.762 | -0.479 | 0.00521 | 0.514
15 | CAAACTAGGTCACAGAGGTCAAAATCCGTGCGTA | 8.53 | 9.12 | 3.39 | 4.84 | 4.55 | 6.48 | 10.3 | 6.58 | 2.93 | 5.11
16 | ATCTCTAGGTAAAGTTCAGTGAGAGATCGATAGA | 2.11 | 2.62 | 1.04 | 0.672 | 1.57 | 1.77 | 1.52 | 1.01 | 0.975 | 2.58
17 | TAACCAAGGTGAGCTGAGGTCGTTGATCCAACTC | 0.67 | 1.99 | -0.13 | 0.366 | -0.0916 | 4.88 | 0.136 | 1.74 | -0.541 | 1.81
18 | AGTCAAAGTTCATCTAGGTAACGTTAGATATGCT | 1.25 | 3.81 | 1.67 | 1.07 | 2.67 | 5.32 | 7.67 | 4.08 | 0.982 | 5
19 | CCGAGTAGGGTATGGGGCATTCAGGCAACGGTGA | 0.659 | 1.58 | -0.658 | -0.796 | 0.951 | -0.379 | -0.14 | -0.154 | 0.135 | 0.278
20 | TTACCAAGGTGAAAGGTAGTTGATGCACGCCTTG | 2.96 | 3.26 | 0.619 | 0.152 | 0.643 | 0.603 | -0.0575 | 1.41 | 0.138 | 1.56
21 | ACTAGTTGGTCAGCTGAGGTGACACACAATTCGG | 1.56 | 2 | 0.518 | 0.422 | 0.486 | 0.897 | 0.101 | 1.27 | -0.129 | 1.45
22 | GCATATATGTAATACAAGGTGAAAGTCCGATTGT | 1.6 | 1.75 | 0.651 | 0.705 | 0.207 | 0.156 | 0.0966 | 1.35 | 0.0285 | 0.445

Row | Sequence | PBM binding z-score [1] | PBM binding z-score [2] | PBM binding z-score [3] | PBM binding z-score [4] | PBM binding z-score [5] | PBM binding z-score [6] | PBM binding z-score [7] | PBM binding z-score [8] | PBM binding z-score [9] | PBM binding z-score [10]
23 | GCTAGCAGGCCGTTTGGGTCACTCAATGACGGGC | -0.553 | -0.27 | -1.62 | -1.46 | -0.598 | 0.292 | -0.556 | 0.575 | -1.38 | 1.14
24 | ATCGAAAGGTCGACGAGGTAAGTATACACCGTTT | 0.556 | 1.6 | 0.911 | 0.688 | 1.42 | 2.3 | 0.185 | 3.12 | 0.419 | 3.66
25 | CCAGACAGGTTAGAAGGTAACTCAGCCTCGATTA | 0.311 | 0.0619 | -0.119 | -0.234 | 1.19 | 0.328 | 0.257 | 0.828 | 0.903 | 0.829
26 | TGAATGCGGTTATAAGATCAGGGAACGTTGCAAA | -1.13 | 0.042 | 0.512 | 0.235 | 0.329 | -0.103 | 0.0437 | -0.0387 | -0.0517 | 0.025
27 | GCGACTGAGGCATCAGCAGGTTACCATAACTTAA | -0.328 | -0.559 | -1.15 | -0.218 | -0.486 | -0.397 | -0.552 | 0.102 | -0.596 | -0.298
28 | ATATGTAGGTTATCGGGTCATTCGGTTTGCGCAT | 7.54 | 7.29 | 1.79 | 2.8 | 2.29 | 3.5 | 5.62 | 3.42 | 1.12 | 2.45
29 | CCTACTGGGGCAAAAAGGTCATTGATGCCGATAA | 4.52 | 5.48 | 0.778 | 1.73 | 5.37 | 5.17 | 5.54 | 5.35 | 2.82 | 4.08
30 | CCGACTGGGGCATGGTTACCATAACGCACAGCCA | 2.18 | 2.5 | -0.776 | -0.933 | -0.129 | -0.696 | -0.585 | -0.433 | -0.847 | 0.396
31 | CGTAGTTGGTCAGGAGGTCACACACCGGATATGA | 1.51 | 3.49 | 0.964 | 0.266 | 4.08 | 4.4 | 1.55 | 4.87 | 1.81 | 3.54
32 | CCTACTGGGCCAAGGTCATTGGTCAGTCAAAGCA | 3.94 | 4.88 | -0.325 | -0.629 | 1.86 | 3.62 | 1.12 | 3.85 | 0.172 | 3.56
33 | CCTGCCAGGTCATGGTCAGCTAATCTACAGTATG | 2.15 | 2.35 | -0.561 | -0.338 | 1.2 | 2.16 | 0.231 | 2.61 | -0.0161 | 3.78
34 | ACAGTCAGGTGAGTGAAGGTAACTCAGCTGGACG | 0.794 | 0.82 | -0.123 | -0.515 | -0.608 | -0.47 | -0.728 | -0.00233 | 0.0121 | 0.775
35 | TCTCGTAGGACACGAAGGTCAGAGCTTTCCAGAG | 1.67 | 1.28 | -0.564 | -1.07 | 0.78 | 1.35 | -0.171 | 1.75 | -0.101 | 2.89
36 | CCTACTGGGCCAAGGTCAGTGATCAGTCAAAGCA | 3.15 | 4.03 | 0.453 | -1.43 | 1.3 | 1.14 | -0.136 | 1.75 | -0.243 | 2.89
37 | CCGACTGGGGCAAGGTTACCAAAACGCACAGCCA | 3.12 | 3.53 | -0.395 | -0.973 | 0.0774 | 0.341 | -0.627 | 1.09 | -0.287 | 1.73
38 | CAAACTAGGTCACCGGAAGGTCAAAGACCGCATG | 8.27 | 8.78 | 2.33 | 1.54 | 7.7 | 5.6 | 1.46 | 7.13 | 2.64 | 5.2
39 | TCTATTAGTTGGAGGGCAACCGACGAGTCCGTTT | 1.97 | 0.996 | 0.0745 | -0.289 | 1.04 | 1.08 | 1.11 | 0.737 | 0.176 | 1.35
40 | ATCGAAAGGTCGTGAGGCGAGTATACAGAAAGGC | 0.466 | 1.91 | 1.82 | 1 | 1.5 | 2.96 | 0.0504 | 3.69 | 0.41 | 4.1
41 | CCTACTGGGCCATCAGGTCATTGGTATCAACGTT | 4.05 | 5.2 | -1.01 | -0.269 | 1.09 | 1.67 | 0.395 | 2.04 | -0.0401 | 2.25
42 | CTGCCTAGGTCAGGGCCAGTATAGGAGGAACGTT | 1 | 1.46 | -0.75 | -0.806 | 0.559 | 0.208 | -0.739 | 0.901 | -0.655 | 3.38
43 | CCGACTGGGACAAGGTTACCATAACGCACAGCCA | 2.14 | 2.07 | -0.366 | -0.958 | 0.825 | 0.206 | -0.361 | 0.82 | 0.13 | 0.882
44 | CAAACTAGGTCAATAGGTCAAAGTCCGCTTCCCG | 8.58 | 8.3 | 2.88 | 0.687 | 6.16 | 4.57 | 0.894 | 6.73 | 3.02 | 5.04
